Some test systems named below: EKVX NSCLC; SN12C renal; UO-31 renal; TK-10 renal; ACHN renal; CAKI-1 renal; CCRF-CEM leukemia; MOLT-4 leukemia; SR leukemia; A498 renal.
Common to all, as to experiment: NCI-60 one-dose screen, 48 h (100 = growth as untreated, 0 = no growth, -100 = all killed)
Conditions in all cases: 10 µM unless noted

The record followed here is PubChem BioAssay (NCI).

Each structure is given as a SMILES string. About 83,000 compounds went through this panel and 20% of them were active in at least one assay; those are over-represented in the sample as a whole.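 96-well plates, one dose, 48 hours. Percent growth reported; active if below 10.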 A number with no mark means an inactive call. The source made the active and inactive calls.

Turning to `O=[N+]([O-])c1ccc2c(c1)S(=O)c1cc([N+](=O)[O-])ccc1N2`, the growth is 112% in the experiment with EKVX NSCLC; 101% in the experiment with SN12C renal; 77.7% in the experiment with UO-31 renal; 110% with TK-10 renal; 96.7% in the experiment on ACHN renal; 98.8% in the experiment with CAKI-1 renal. Further, the growth with CCRF-CEM leukemia was 98.9%; with MOLT-4 leukemia it was 93%; with SR leukemia it was 121%.

Consider `O=C(NN(C(=O)c1ccccc1)c1cccs1)c1ccccc1`, for which the growth in the experiment on EKVX NSCLC is 112%; with SN12C renal it was 97.1%; in the experiment on UO-31 renal, 66.1%; in the experiment on TK-10 renal, 91.7%; with ACHN renal, 104%; in the experiment on CAKI-1 renal, 110%. The growth was 93.8% in the experiment on CCRF-CEM leukemia, 107% in the experiment with MOLT-4 leukemia and 100% with SR leukemia.

For `COc1ccccc1[C@H]1c2[nH]c3ccccc3c2C[C@H]2C(=O)N(CCCCCCC(=O)NO)CC(=O)N12`, the growth with EKVX NSCLC is 74.7%; in the experiment on SN12C renal it was 56.9%; in the experiment with UO-31 renal it was 44.7%; with TK-10 renal, 48.2%; with ACHN renal, 35.1%; in the experiment on CAKI-1 renal it was 55.5%. Besides, the growth was 5.22% (active) in the experiment with CCRF-CEM leukemia, 11% in the experiment on MOLT-4 leukemia and 19.3% with SR leukemia.

Turning to `COc1ccc(C2CC(c3ccc(OC)c(OC)c3)=NN2C(=O)c2cc(OC)c(OC)c(OC)c2)cc1` (centres undefined), the growth is 48.2% in the experiment on EKVX NSCLC; 41.5% in the experiment on SN12C renal; 21.1% in the experiment with UO-31 renal; 18.4% in the experiment on TK-10 renal; 48.7% in the experiment with ACHN renal; 12.1% in the experiment with CAKI-1 renal. Besides, the results for the growth in the experiment with CCRF-CEM leukemia, with MOLT-4 leukemia and with SR leukemia were 24.3%, 47.1% and 20.6%, respectively.

As for `CCC1=C(c2ccc(OC)cc2)C(C)(C)Oc2c1ccc(O)c2CN1CCCC1`, the growth in the experiment on EKVX NSCLC is 88.8%; in the experiment with SN12C renal, 51.8%; in the experiment with UO-31 renal, 31.3%; in the experiment on TK-10 renal it was 57.3%; with ACHN renal, 57.5%; with CAKI-1 renal, 44.5%. The growth is 21.2% in the experiment with CCRF-CEM leukemia, 14.3% in the experiment with MOLT-4 leukemia and -4.25% (active) in the experiment with SR leukemia.

As to `CC[N+](CC)(CCOCCOCC[N+](CC)(CC)Cc1ccc([N+](=O)[O-])cc1)Cc1ccc([N+](=O)[O-])cc1`, the growth was 101% in the experiment on EKVX NSCLC; 94.2% in the experiment with SN12C renal; 68.5% in the experiment on UO-31 renal; 95% in the experiment with TK-10 renal; 102% in the experiment on ACHN renal; 93.7% with CAKI-1 renal. The growth is 102% in the experiment with CCRF-CEM leukemia, 84.8% in the experiment with MOLT-4 leukemia and 107% in the experiment with SR leukemia.

Take `COc1cc2c(cc1OCCCOc1ccc(-c3cc4ccccc4c4ccccc34)cc1)N=C[C@@H]1CCCN1C2=O`: the growth in the experiment on EKVX NSCLC is -74.1% (active); in the experiment on SN12C renal it was -73.5% (active); with UO-31 renal it was -59.3% (active); in the experiment on TK-10 renal, -75.6% (active); in the experiment with ACHN renal, -85.3% (active); with CAKI-1 renal it was -19.6% (active). Besides, the growth was 6.61% (active) in the experiment on CCRF-CEM leukemia, 17.4% in the experiment with MOLT-4 leukemia and 102% with SR leukemia.

Consider `COc1cc(C(=O)/C=C/c2cccnc2Nc2ccccc2)cc(OC)c1OC`, for which the growth is -5.31% (active) in the experiment with EKVX NSCLC; -92.6% (active) in the experiment on SN12C renal; -99.5% (active) with UO-31 renal; -13% (active) in the experiment with TK-10 renal; -99.2% (active) with ACHN renal; -22.6% (active) in the experiment with CAKI-1 renal. For the same molecule, the growth in the experiment on CCRF-CEM leukemia is -16% (active); in the experiment on MOLT-4 leukemia it was -1.45% (active); in the experiment on SR leukemia it was 1.47% (active).

As to `Nc1nc(SCC2(CCl)COC2)c2[nH]cnc2n1`, the growth is 107% in the experiment with EKVX NSCLC; 100% with SN12C renal; 75.9% with UO-31 renal; 102% with TK-10 renal; 95.7% in the experiment on ACHN renal; 105% with CAKI-1 renal. For the same molecule, the growth in the experiment with CCRF-CEM leukemia was 101%; with MOLT-4 leukemia it was 89%; with SR leukemia it was 83.8%.

Consider `C[N+]1(CCc2ccccc2)CCC(CCC2CC[N+](C)(CCc3ccccc3)CC2)CC1` (centres undefined), for which the growth is 97.2% with EKVX NSCLC; 88.5% in the experiment on SN12C renal; 72.7% with UO-31 renal; 96.9% with TK-10 renal; 101% with ACHN renal; 96.6% in the experiment with CAKI-1 renal. Also, the growth in the experiment with CCRF-CEM leukemia is 127%; in the experiment on MOLT-4 leukemia it was 123%; in the experiment on SR leukemia it was 120%.

As to `CCCCCCCCCCSc1ncnc2nc[nH]c12`, the growth with EKVX NSCLC was 51.4%; with SN12C renal, 59.8%; with UO-31 renal, 48.5%; with TK-10 renal, 82%; in the experiment on ACHN renal, 63.9%; in the experiment on CAKI-1 renal it was 69.4%. Also, the growth with CCRF-CEM leukemia was 57.9%; in the experiment on MOLT-4 leukemia it was 72.5%; in the experiment on SR leukemia it was 82.6%.

As for `Nc1nc2ncc(CCNc3ccc(C(=O)NC(CCC(=O)O)C(=O)O)cc3)nc2c(=O)[nH]1` (centres undefined), the growth was 119% with EKVX NSCLC; 108% in the experiment with SN12C renal; 70.7% with UO-31 renal; 107% in the experiment with TK-10 renal; 103% in the experiment on ACHN renal; 114% in the experiment with CAKI-1 renal. In addition, the values for the growth in the experiment on CCRF-CEM leukemia, in the experiment with MOLT-4 leukemia and with SR leukemia were 77.1%, 145% and 133%, respectively.

With `COc1ccc2nc(-c3ccc(-n4cncc4-c4ccc(OC)c(N)c4)cc3)sc2c1`, the growth is 109% in the experiment with EKVX NSCLC; 111% in the experiment with SN12C renal; 70.1% with UO-31 renal; 114% in the experiment on TK-10 renal; 103% in the experiment on ACHN renal; 106% in the experiment on CAKI-1 renal. The growth was 95.6% with CCRF-CEM leukemia, 66.3% in the experiment with MOLT-4 leukemia and 69.3% in the experiment on SR leukemia.

As to `COc1ccc2c(c1)[nH]c(=O)c1c3cc(OC)c(OC)cc3cn21`, the growth in the experiment on EKVX NSCLC was 36.9%; in the experiment with SN12C renal, 35.6%; in the experiment on UO-31 renal, 35.1%; in the experiment on TK-10 renal it was 27.1%; in the experiment on ACHN renal, 24.7%; in the experiment with CAKI-1 renal it was -9.25% (active). The growth was -83.5% (active) with CCRF-CEM leukemia, 7.2% (active) with MOLT-4 leukemia and 64.9% in the experiment with SR leukemia.

In the case of `CSc1ncc2ncn(C3OC(CO)C(O)C3O)c2n1` (centres undefined), the growth in the experiment on EKVX NSCLC is 107%; in the experiment on SN12C renal, 120%; in the experiment with UO-31 renal, 111%; in the experiment on TK-10 renal, 122%; in the experiment on ACHN renal it was 105%; in the experiment with A498 renal it was 99.6%. For the same molecule, the growth is 99% with CCRF-CEM leukemia and 109% with MOLT-4 leukemia.
